The record followed here is PubChem BioAssay (NCI).

The nature of test [1]: NCI Yeast Anticancer Drug Screen. Data for the rad50 strain (AID 155).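 Note: 0% = growth of vehicle-only cultures of the same strain.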 The settings on record: S. cerevisiae rad50 strain growth inhibition, active compounds read high. The method, boiled down: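 Yeast carrying a defined DNA repair defect were exposed to test compounds, and growth was compared with vehicle-treated controls to give percent inhibition.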
Test [2] is described as follows: NCI Yeast Anticancer Drug Screen. Data for the mec2-1 strain (AID 157). The settings on record: S. cerevisiae mec2-1 strain, active compounds read high. The method, boiled down:
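Test agents were screened against the mec2-1 yeast strain, with defined DNA repair or cell cycle alteration. Growth was scored as inhibition against vehicle-only controls.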

The nature of test [3]: NCI Yeast Anticancer Drug Screen. Data for the sgs1 mgt1 strain (AID 161).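 Note: 0% = growth of cultures given vehicle only.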 The settings on record: S. cerevisiae sgs1 mgt1 strain, active compounds read high. The procedure, abridged:
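Mutant yeast exposed to compound; growth scored against vehicle-only wells.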

A short description of test [4]: NCI Yeast Anticancer Drug Screen. Data for the cln2 rad14 strain (AID 165).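 Note: 0% = growth equal to vehicle treated cultures.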 The settings on record: S. cerevisiae cln2 rad14 strain, active compounds read high. The procedure, abridged: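 Growth of compound-exposed yeast (cln2 rad14 genotype) measured and expressed as inhibition relative to vehicle.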
Test [5] in a line: NCI Yeast Anticancer Drug Screen. Data for the bub3 strain (AID 167). The settings on record: S. cerevisiae bub3 mutant strain, active compounds read high. The method, boiled down: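 Compounds were applied to a genetically altered yeast strain carrying a cell-cycle control defect. Growth inhibition was scored against vehicle-treated controls.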
Test [6] is described as follows: NCI Yeast Anticancer Drug Screen. Data for the mlh1 rad18 strain (AID 175). Conditions: S. cerevisiae mlh1 rad18 strain growth inhibition, active compounds read high. The procedure, abridged: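 In this whole-cell yeast screen, a strain with altered DNA damage repair is challenged with compound, and its growth is measured against matched vehicle-treated controls.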
The mark [7] stands for this setting: at 5.0 µM (retest, dose inferred, filed as 0.5).
[8] abbreviates: at 50.0 µM (retest, dose inferred, filed as 5.0).

Each structure is given as a SMILES string. About 79,000 compounds went through this panel and 15% of them were active in at least one assay; those are over-represented in the sample as a whole. Values without a mark were called inactive. Active and inactive are the calls of the source. Cut-off read from the data, not from the text of the source: active = growth inhibition above about 70%; inactive = the rest.

As for `CC1CC(C)CC(C(O)(C(=O)O)C2CC(C)CC(C)C2)C1` (stereo not given), the growth inhibition in test [1] (setting [7]) was 23%; in test [1] (setting [8]), 99% (active); in test [1] (at 50.0 µM), 99.2% (active); in test [2] (setting [7]), 18%; in test [2] (setting [8]), 99% (active); in test [2] (at 50.0 µM), 97% (active). The growth inhibition in test [3] (setting [7]) is 10%; in test [3] (setting [8]), 99% (active); in test [3] (at 50.0 µM) it was 99.5% (active); in test [4] (setting [7]), 82% (active); in test [4] (setting [8]), 100% (active); in test [4] (at 50.0 µM) it was 78.5% (active). Also, the growth inhibition in test [5] (setting [7]) is 29%; in test [5] (setting [8]), -34%; in test [5] (at 50.0 µM) it was 94% (active); in test [6] (setting [7]), 18%; in test [6] (setting [8]), 99% (active); in test [6] (at 50.0 µM), 99.5% (active).

On to `CCCCCN(CCCCC)C(=S)Nc1ccccc1`, for which the growth inhibition in test [1] (setting [7]) is -36%; in test [1] (setting [8]), 67%; in test [1] (at 50.0 µM), 84.9% (active); in test [2] (setting [7]), -5%; in test [2] (setting [8]), 85% (active); in test [2] (at 50.0 µM), 80.5% (active). Further, the growth inhibition was -19% in test [3] (setting [7]); 83% (active) in test [3] (setting [8]); 77% (active) in test [3] (at 50.0 µM); -22% in test [4] (setting [7]); 74% (active) in test [4] (setting [8]); 80.9% (active) in test [4] (at 50.0 µM). In addition, the growth inhibition in test [5] (setting [7]) is 1%; in test [5] (setting [8]), 94% (active); in test [5] (at 50.0 µM), 87.8% (active); in test [6] (setting [7]), -4%; in test [6] (setting [8]), 90% (active); in test [6] (at 50.0 µM) it was 89.4% (active).

On to `CCCCc1c(O)c(N=NC(=O)C[n+]2ccccc2)c2ccccc2c1O`, for which the growth inhibition in test [1] (setting [7]) was -2%; in test [1] (setting [8]), 10%; in test [1] (at 50.0 µM), 8.55%; in test [2] (setting [7]), -3%; in test [2] (setting [8]), 32%; in test [2] (at 50.0 µM), 11.6%. In addition, the growth inhibition in test [3] (setting [7]) is 2%; in test [3] (setting [8]) it was 27%; in test [3] (at 50.0 µM), 17.8%; in test [4] (setting [7]), 2%; in test [4] (setting [8]), -3%; in test [4] (at 50.0 µM) it was 40.1%. Moreover, the growth inhibition is -3% in test [5] (setting [7]); -1% in test [5] (setting [8]); 13.5% in test [5] (at 50.0 µM); -2% in test [6] (setting [7]); 21% in test [6] (setting [8]); 4.75% in test [6] (at 50.0 µM).

Take `Cc1c2ccncc2c(C)c2c1sc1ccccc12`: the growth inhibition in test [1] (setting [7]) is 83% (active); in test [1] (setting [8]), 94% (active); in test [1] (at 50.0 µM), 89.5% (active); in test [2] (setting [7]) it was 38%; in test [2] (setting [8]), 96% (active); in test [2] (at 50.0 µM), 90% (active). Besides, the growth inhibition is 43% in test [3] (setting [7]); 94% (active) in test [3] (setting [8]); 88.8% (active) in test [3] (at 50.0 µM); 32% in test [4] (setting [7]); 95% (active) in test [4] (setting [8]); 88.8% (active) in test [4] (at 50.0 µM). For the same compound, the growth inhibition in test [5] (setting [7]) was 55%; in test [5] (setting [8]), 95% (active); in test [5] (at 50.0 µM) it was 84.5% (active); in test [6] (setting [7]), 77% (active); in test [6] (setting [8]), 91% (active); in test [6] (at 50.0 µM), 83.3% (active).

Turning to `CSc1nc2c(c(=O)[nH]1)C1C=C(C)CCC1C(C)(C)C2` (stereo not given), the growth inhibition is -5% in test [1] (setting [7]); 97% (active) in test [1] (setting [8]); 52.1% in test [1] (at 50.0 µM); -5% in test [2] (setting [7]); 97% (active) in test [2] (setting [8]); 56.1% in test [2] (at 50.0 µM). For the same compound, the growth inhibition is 0% in test [3] (setting [7]); 97% (active) in test [3] (setting [8]); 56% in test [3] (at 50.0 µM); -3% in test [4] (setting [7]); 96% (active) in test [4] (setting [8]); 69.2% in test [4] (at 50.0 µM). Also, the growth inhibition in test [5] (setting [7]) was 10%; in test [5] (setting [8]) it was 97% (active); in test [5] (at 50.0 µM), 53.8%; in test [6] (setting [7]), -10%; in test [6] (setting [8]), 97% (active); in test [6] (at 50.0 µM), 51.6%.

As for `COC(=O)c1c(COC(=O)NC(C)C)c2n(c1C)CS(=O)(=O)C2`, the growth inhibition in test [1] (setting [7]) is -38%; in test [1] (setting [8]), -8%; in test [1] (at 50.0 µM) it was 97.3% (active); in test [2] (setting [7]), 3%; in test [2] (setting [8]) it was 5%; in test [2] (at 50.0 µM), 98.5% (active). The growth inhibition in test [3] (setting [7]) is -3%; in test [3] (setting [8]), 31%; in test [3] (at 50.0 µM), 98.4% (active); in test [4] (setting [7]), -6%; in test [4] (setting [8]), -20%; in test [4] (at 50.0 µM) it was 98% (active). Further, the growth inhibition in test [5] (setting [7]) was -18%; in test [5] (setting [8]), 3%; in test [5] (at 50.0 µM), 97% (active); in test [6] (setting [7]), -35%; in test [6] (setting [8]), -32%; in test [6] (at 50.0 µM), 97.7% (active).

In the case of `CCCCOC(=O)C#CC(=O)OCCCC`, the growth inhibition in test [1] (setting [7]) is -144%; in test [1] (setting [8]) it was -114%; in test [1] (at 50.0 µM), 99.6% (active); in test [2] (setting [7]), -45%; in test [2] (setting [8]) it was -46%; in test [2] (at 50.0 µM), 99.5% (active). In addition, the growth inhibition in test [3] (setting [7]) is -64%; in test [3] (setting [8]) it was -40%; in test [3] (at 50.0 µM), 99.3% (active); in test [4] (setting [7]), -58%; in test [4] (setting [8]) it was -65%; in test [4] (at 50.0 µM), 99.2% (active). The growth inhibition is -69% in test [5] (setting [7]); -71% in test [5] (setting [8]); 99.3% (active) in test [5] (at 50.0 µM); -146% in test [6] (setting [7]); -105% in test [6] (setting [8]); 99.2% (active) in test [6] (at 50.0 µM).

Regarding `CS(=O)(=O)OCCN(CCOS(C)(=O)=O)c1ccc(C=Nc2ccc3ccccc3c2)c(Cl)c1`, the growth inhibition in test [1] (setting [7]) was 5%; in test [1] (setting [8]), 22%; in test [1] (at 50.0 µM) it was 10.4%; in test [2] (setting [7]) it was -203%; in test [2] (setting [8]) it was -3%; in test [2] (at 50.0 µM), 23.1%. Further, the growth inhibition was 3% in test [3] (setting [7]); 14% in test [3] (setting [8]); 34% in test [3] (at 50.0 µM); 11% in test [4] (setting [7]); -9% in test [4] (setting [8]); 35.4% in test [4] (at 50.0 µM). For the same compound, the growth inhibition is 0% in test [5] (setting [7]); -9% in test [5] (setting [8]); 5.85% in test [5] (at 50.0 µM); 7% in test [6] (setting [7]); 34% in test [6] (setting [8]); 66% in test [6] (at 50.0 µM).

For the compound `O=C(O)CCSc1ncnc2nc[nH]c12`, the growth inhibition in test [1] (setting [7]) was 3%; in test [1] (setting [8]), 0%; in test [1] (at 50.0 µM), -22.9%; in test [2] (setting [7]), 1%; in test [2] (setting [8]), -18%; in test [2] (at 50.0 µM), -12.8%. The growth inhibition is 0% in test [3] (setting [7]); -24% in test [3] (setting [8]); -30.5% in test [3] (at 50.0 µM); -25% in test [4] (setting [7]); -97% in test [4] (setting [8]); 27.4% in test [4] (at 50.0 µM). Also, the growth inhibition in test [5] (setting [7]) is -10%; in test [5] (setting [8]), -7%; in test [5] (at 50.0 µM) it was -18.8%; in test [6] (setting [7]), -7%; in test [6] (setting [8]), -1%; in test [6] (at 50.0 µM), -13.9%.

In the case of `Nc1nnc2nc(CC(=O)c3ccccc3)/c(=C/C(=O)c3ccccc3)n12`, the growth inhibition in test [1] (setting [7]) was -21%; in test [1] (setting [8]), -10%; in test [1] (at 50.0 µM) it was -14.1%; in test [2] (setting [7]) it was -11%; in test [2] (setting [8]) it was -20%; in test [2] (at 50.0 µM), 9.4%. In addition, the growth inhibition in test [3] (setting [7]) is -23%; in test [3] (setting [8]), -6%; in test [3] (at 50.0 µM) it was 1.05%; in test [4] (setting [7]), -17%; in test [4] (setting [8]), -16%; in test [4] (at 50.0 µM) it was 28.6%. The growth inhibition is 5% in test [5] (setting [7]); -5% in test [5] (setting [8]); -4.95% in test [5] (at 50.0 µM); -21% in test [6] (setting [7]); -9% in test [6] (setting [8]); -0.3% in test [6] (at 50.0 µM).
